Bioassay records: PubChem BioAssay, Broad Institute
In the library only some 2.1% were active in any assay of this set; here they are far more common.
Shn3 inh set2: reduction of Shn3 3'UTR firefly luciferase signal, primary screen, Schnurri-3 inhibitor project, cell-based, Clone20 osteoblasts, set 2. Clone20 osteoblast Shn3 3'UTR firefly luciferase, 24 h. inhibition, % at 12.5 µM. actives 0.52% (n = 360,000);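 active = mean inhibition of at least 75% with every replicate also reaching 75%; inconclusive = mean inhibition at least 75% but some replicate below; inactive = mean inhibition below 75%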
TRPM1 prom inh: inhibitors of MITF-dependent TRPM1 promoter reporter, primary screen, cell-based, SK-MEL-5, single point, luciferase; SK-MEL-5 TRPM1 promoter luciferase, 24 h; inhibition, % at 12.5 µM; actives 0.83% (n = 330,000);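 active = mean inhibition across replicates of 60% or more, whatever share of single replicates reaches that level; inconclusive = some that reach 60%, reason not given; inactive = mean inhibition across replicates below 60%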
PAX8 reporter: inhibitors of PAX8-driven TPO luciferase reporter, primary screen, RMG-I cells, single concentration. SteadyGlo, 24 h. inhibition, % at 12.6 µM. actives 1.2% (n = 360,000). AID 652154, 2013;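 active = mean replicate inhibition at least 60% with every replicate also reaching 60%; inconclusive = only one of the two criteria is met; inactive = mean below 60% and not all replicates reaching 60%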;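 also: luciferase light reporting Pax8 driven TPO promoter activity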
aSyn 5UTR inh: MLPCN primary screen, SNCA 5' untranslated region; alpha-synuclein 5'UTR reporter, inhibitor activity; inhibition, % (tested at 7.5 µM); actives 0.82% (n = 300,000); in the data active = inhibition above about 60%; inconclusive = no clear call, values can overlap the other calls;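 also: H4 neuroglioblastoma cells stably carrying SNCA 5'UTR luciferase fusion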
LMP1 NFkB inh: EBV LMP1-driven NF-kappaB luciferase reporter inhibitors, primary screen, cell-based, luminescence, single point | inhibition, % at 12.5 µM | actives 0.69% (n = 350,000) | LMP1-induced NF-kappaB luciferase reporter cells; in the data active = inhibition above about 41%; inconclusive = no clear call, values can overlap the other calls
Numbers stand for hits; . = inactive; ? = inconclusive; / = not tested or not shown.

SMILES	Shn3 inh set2	TRPM1 prom inh	PAX8 reporter	aSyn 5UTR inh	LMP1 NFkB inh
COc1ccc(-c2ccc(=O)n(CC(=O)NC3CCc4ccccc43)n2)cc1OC (stereo not drawn)	.	.	.	.	.
Nc1ncnc(N)c1N=Nc1ccccc1	.	.	.	112	.
O=C(NC1CC1)c1ccc(-c2nc3ccccc3s2)s1	.	.	/	96.3	42.3
Cc1cccc(C(=O)OCC(=O)NCc2cccs2)c1	.	.	.	.	.
COC(=O)Nc1nc2ccc(C(=O)c3cccs3)cc2[nH]1	.	.	64.1	.	.
CN1CCN(C(=O)/C=C/c2cn(-c3ccccc3)nc2-c2ccc3c(c2)OCCO3)CC1	.	.	.	.	.
C[C@H]1NC(=O)[C@@]2(C)[C@H](c3ccccc3)[C@H]3COc4ccccc4[C@@H]3N2C1=O	.	.	.	/	.
COc1ccc(OCc2cccc(C(=O)O)c2)cc1	94	97	/	128	86
Cc1cccc(-n2c(=S)[nH]c3nc4c(cc3c2=O)COC(C)(C)C4)c1	.	/	.	.	/
NOCC(=O)O	.	.	.	/	.
C[C@H]1CCCCO[C@@H](CN(C)S(=O)(=O)c2ccc(Cl)cc2)[C@@H](C)CN([C@@H](C)CO)C(=O)c2cc(NS(=O)(=O)c3ccc(F)cc3)ccc2O1	/	/	63	/	/
O=C1OC(CN(Cc2ccccc2)Cc2ccccc2)CN1N=Cc1ccc([N+](=O)[O-])o1 (stereo not drawn)	.	82.0	.	/	.
O=C(O)Cc1ccc(NC(=O)c2cnccn2)cc1	.	.	.	.	.
C[C@@H]1CCCCO[C@H](CN(C)S(=O)(=O)c2ccccc2)[C@H](C)CN([C@H](C)CO)C(=O)c2cc(NC(=O)Nc3ccc(C(F)(F)F)cc3)ccc2O1	/	/	.	/	/
Cn1c(-c2csc(-c3cccc(C(F)(F)F)c3)n2)n[nH]c1=S	.	.	.	.	.
O=C(CN1CCN(Cc2ccccc2)CC1)N/N=C/c1ccccc1F	.	.	.	.	.
COc1ccc(-c2cc(=O)c3c(O)c(OC)c(O)cc3o2)cc1	.	/	/	70.2	.
CCOc1ccc(C(CN2CCOCC2)C(C)=O)cc1OC (stereo not drawn)	.	/	101.8	/	/
COc1ccccc1N(C(=O)CCl)c1cn(C(C)=O)c2ccccc12	.	63	114	.	.
O=C(Cc1ccc2c(c1)OCO2)NN=Cc1ccc([N+](=O)[O-])o1	.	73	.	/	.
O=C(C[C@@H]1C[C@@H]2c3cc(NS(=O)(=O)c4ccc(F)cc4)ccc3O[C@@H]2[C@@H](CO)O1)NCc1ccc(Oc2ccccc2)cc1	/	/	106.5	/	/
O=C(Nc1ccc(F)c(F)c1)C1CCCCC1	.	.	.	/	49
COc1ccc(-n2c(C)c(C(C)=O)c3cc(OC(C)=O)ccc32)cc1	.	.	.	.	59.6
COc1cccc(S(=O)(=O)N2CC[C@@H]3[C@@H](CO)Nc4ccc(-c5ccccc5OC)cc4[C@@H]32)c1	/	/	80.4	/	/
C[C@@H]1CN([C@H](C)CO)C(=O)c2cccc(NC(=O)Nc3ccc(C(F)(F)F)cc3)c2O[C@H]1CN(C)CC1CC1	/	/	78	/	/
SMILES	Shn3 inh set2	TRPM1 prom inh	PAX8 reporter	aSyn 5UTR inh	LMP1 NFkB inh
COc1cccc(CN2[C@@H](CO)[C@@H]3c4ccccc4N(C(=O)c4cccnc4)C[C@@H]32)c1	/	/	.	/	/
C[C@H](CO)N1C[C@H](C)[C@H](CN(C)C(=O)Nc2ccc(-c3cccs3)cc2)OCc2cnnn2CCCC1=O	.	/	72	/	.
COc1cc2c(cc1OC)C(C(=O)NC(C)c1ccccc1)CC(=O)N2 (stereo not drawn)	.	.	.	.	.
Cc1ccc(-c2cc(C(=O)N3CC4(C)CC3CC(C)(C)C4)no2)cc1 (stereo not drawn)	.	.	/	.	.
COCCN1CSC(=S)N(Cc2ccco2)C1	.	.	/	/	45
Cc1cc(Cl)n2c(nc3ccccc32)c1C#N	.	81	.	89	.
Oc1ccc(C=NNC(=S)Nc2ccccc2)nc1	.	/	.	/	51
C[C@H]1CCCCO[C@@H](CN(C)S(=O)(=O)c2ccc(F)cc2)[C@@H](C)CN([C@@H](C)CO)C(=O)c2cc(NS(=O)(=O)c3ccc(Cl)cc3)ccc2O1	/	/	69	/	/
COc1ccc([N+](=O)[O-])cc1NC(=O)CSc1nccc(C)n1	.	.	.	.	.
CCOCCCNC(=O)c1cc2c(-c3ccc(Cl)cc3)nn(C)c2s1	.	.	.	.	.
CC(=O)OCCCNc1cc(Sc2ccc(C)cc2)c2nonc2c1[N+](=O)[O-]	95	.	.	.	.
CCC(C)(NC(=O)c1ccccc1)C(=O)O (stereo not drawn)	.	.	/	.	.
CO[C@@H]1CN(C)C(=O)c2cc(NC(=O)C3CCCCC3)ccc2OC[C@@H](C)N(C(=O)c2ccccc2)C[C@H]1C	/	/	.	/	/
CCOC(=O)C(C(=O)Nc1cccc(C)c1)C1CCCCC1 (stereo not drawn)	.	.	/	.	.
